The results in this text go back to PubChem BioAssay (EPA / NIEHS).

Read-out in assay [1]: Monocyte Chemoattractant Protein-1 (MCP1), CCL2 (gene 6347)
Kind of assay: BSK_SAg_MCP1: BioMAP Diversity Plus: SAg Assay for Monocyte Chemoattractant Protein-1 (MCP1) Biomarker Activity (AID 2283090). As to conditions: primary human HUVEC with PBMC; actives raise or lower the signal. An outline of the steps:
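MCP-1 levels in the endothelial–PBMC SAg co-culture were quantified by ELISA at 24 h post-dosing; both increases and decreases versus DMSO scored. Cytotoxicity monitored by SRB total protein in parallel cultures.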

Read-out in assay [2]: E-selectin (Homo sapiens) (UniProt P16581)
As to the kind of experiment: BSK_SAg_Eselectin: BioMAP Diversity Plus: SAg Assay for Eselectin Biomarker Activity (AID 2283091). The following applies: primary human HUVEC with PBMC; actives raise or lower the signal. An outline of the steps: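 Human umbilical vein endothelial cells co-cultured with peripheral blood mononuclear cells, SAg system. E-selectin is measured by ELISA 24 h after dosing and fitted bidirectionally against DMSO. Cytotoxicity is checked by SRB staining of parallel cultures.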

Read-out in assay [3]: Monokine induced gamma interferon (MIG), CXCL9 (gene 4283)
Kind of assay: BSK_SAg_MIG: BioMAP Diversity Plus: SAg Assay for Monokine induced gamma interferon (MIG) Biomarker Activity (AID 2283092). The following applies: primary human HUVEC with PBMC; actives raise or lower the signal. An outline of the steps:
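Endothelial cells and PBMC were co-cultured, exposed to test chemicals, and sampled 24 h later. MIG was measured by ELISA, and responses were fitted in both directions relative to DMSO.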

The nature of assay [4]: BSK_SAg_PBMCCytotoxicity: PBMC Cytotoxicity Assessment in the BioMAP Diversity Plus: SAg Assay (AID 2283093).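 Further: PBMC viability measured as Alamar Blue reduction fluorescence at 546/580 nm; fitted both ways against DMSO so a hit may be loss or gain of signal.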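 On AC50: PBMC superantigen activated with SEB plus TSST-1 one hour after compound addition.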 As to conditions: primary human HUVEC with PBMC. An outline of the steps: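 HUVEC/PBMC co-culture; PBMC exposed to chemical 1 h before SEB and TSST-1 activation (20 ng/mL each), incubated 90 h, then Alamar Blue 6 h, fluorescence 546/580 nm. Bidirectional fit versus DMSO baseline.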

Read-out in assay [5]: Interleukin-8 (IL8), CXCL8 (gene 3576)
As to the kind of experiment: BSK_SAg_IL8: BioMAP Diversity Plus: SAg Assay for Interleukin-8 (IL8) Biomarker Activity (AID 2283094). The following applies: primary human HUVEC with PBMC; actives raise or lower the signal. An outline of the steps:
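ELISA read-out of IL-8 in a primary human vascular co-culture (umbilical vein endothelium plus PBMC), taken 24 h after compound addition. Values derive from bidirectional fits against DMSO negative controls.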

Assay [6] can be described thus: BSK_SAg_Proliferation: Cell Proliferation Assessment in the BioMAP Diversity Plus: SAg Assay (AID 2283095).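 Further: relative cell number as total protein by SRB absorbance in sub-confluent culture.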 As to conditions: primary human HUVEC with PBMC. An outline of the steps: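 Cells (endothelium plus PBMC, human primary) were dosed with chemical, cultured 96 h, fixed in 10% TCA and stained with 0.1% SRB. Absorbance at 560 nm gave relative protein, fitted bidirectionally relative to DMSO.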

A short description of assay [7]: BSK_SAg_SRB: Viability Assessment in the BioMAP Diversity Plus: SAg Assay (AID 2283096).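 Further: cells read one day after compound addition; hits may be either gain or loss of signal compared with DMSO.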 The following applies: primary human HUVEC with PBMC. An outline of the steps: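 Human umbilical vein endothelial cells co-cultured with PBMC, read 24 h after compound dosing. Total protein measured by sulforhodamine B staining (0.1% SRB after 10% TCA fixation, absorbance 560 nm); bidirectional fit versus DMSO baseline.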

In assay [8] the target is human CYP19A1, CYP19A1 (gene 1588) (UniProt P11511). As to the kind of experiment: NVS_ADME_hCYP19A1: NovaScreen (NVS) CYP450-related Enzyme Activity (ADME) Assay for human CYP19A1 (AID 2283098; active means hit-call score of the fitted dose curve at least 0.9, where 1 is the maximum). An outline of the steps: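 Recombinant enzyme in a cell-free format, read 0.5 h after dosing by fluorescence from a fluorogenic substrate. Loss of signal was fitted against acetonitrile as baseline. Primary screen in duplicate at 10 uM, actives then tested in concentration series.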
Sequence of human CYP19A1, CYP19A1 (gene 1588) (P11511 whole entry, looked up): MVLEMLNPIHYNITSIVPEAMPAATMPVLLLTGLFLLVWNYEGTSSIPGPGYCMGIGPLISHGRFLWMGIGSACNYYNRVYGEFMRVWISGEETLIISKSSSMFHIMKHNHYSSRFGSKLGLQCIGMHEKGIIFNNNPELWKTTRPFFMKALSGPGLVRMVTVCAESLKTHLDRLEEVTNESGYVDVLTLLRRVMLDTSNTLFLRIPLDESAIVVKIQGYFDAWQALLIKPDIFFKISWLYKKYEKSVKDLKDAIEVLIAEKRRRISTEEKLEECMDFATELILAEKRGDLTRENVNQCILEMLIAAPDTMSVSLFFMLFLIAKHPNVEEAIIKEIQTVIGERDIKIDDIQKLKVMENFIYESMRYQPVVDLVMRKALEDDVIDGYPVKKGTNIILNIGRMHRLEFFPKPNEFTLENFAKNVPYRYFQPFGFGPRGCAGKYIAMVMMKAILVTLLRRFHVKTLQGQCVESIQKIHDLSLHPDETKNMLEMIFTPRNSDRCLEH

What is called AC50 is the concentration giving half of the maximal activity seen.

Each structure is given as a SMILES string. Several values for one entry are separate records, joined by “and”; a condition that tells them apart may be missing. Identical values can stand only once. Results filed as inconclusive are left out. The source holds several records for some structures; these can differ, active in one and inactive in another. Activity calls are given as the source filed them. How the source made its calls, unless noted: active means hit-call score of the fitted dose curve at least 0.9, where 1 is the maximum; inactive means score below 0.9.

Sequence of E-selectin (Homo sapiens) (P16581 whole entry, looked up): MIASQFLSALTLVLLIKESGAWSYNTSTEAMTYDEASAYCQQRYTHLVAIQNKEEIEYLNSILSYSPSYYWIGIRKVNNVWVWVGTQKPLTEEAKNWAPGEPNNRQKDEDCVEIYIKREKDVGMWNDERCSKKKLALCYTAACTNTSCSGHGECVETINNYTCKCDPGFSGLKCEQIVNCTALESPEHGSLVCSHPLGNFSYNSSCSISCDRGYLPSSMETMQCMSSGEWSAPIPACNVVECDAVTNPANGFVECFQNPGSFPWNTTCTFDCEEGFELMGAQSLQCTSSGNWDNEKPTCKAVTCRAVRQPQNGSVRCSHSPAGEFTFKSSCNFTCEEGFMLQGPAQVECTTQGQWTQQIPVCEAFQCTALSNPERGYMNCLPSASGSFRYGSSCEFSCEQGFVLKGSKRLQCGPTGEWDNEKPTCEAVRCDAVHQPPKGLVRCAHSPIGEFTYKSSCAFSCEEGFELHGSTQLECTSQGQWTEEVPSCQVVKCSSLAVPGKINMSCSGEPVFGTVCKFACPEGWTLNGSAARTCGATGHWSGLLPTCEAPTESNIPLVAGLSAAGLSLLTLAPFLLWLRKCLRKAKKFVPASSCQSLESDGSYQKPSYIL

`COc1nc(NC(C)C)nc(NC(C)C)n1`: the result in assay [1], in assay [2], in assay [3], in assay [4], in assay [5] and in assay [6] was inactive. The result in assay [7] was inactive.

For `CC(C)Oc1cc(-n2nc(C(C)(C)C)oc2=O)c(Cl)cc1Cl`, the AC50 in assay [1] was 29.9 µM (active); in assay [2], 30.3 µM (active); in assay [3], 31.9 µM (active); in assay [4], 34.4 µM (active); in assay [5] it was 31.2 µM (active); in assay [6], 31.3 µM (active). The AC50 in assay [7] was 30.5 µM (active).

For the compound `CCOc1cc(Oc2ccc(C(F)(F)F)cc2Cl)ccc1[N+](=O)[O-]`, the outcome in assay [1], in assay [3] and in assay [4] was inactive. The AC50 in assay [2] was 9.5 µM (active); in assay [5] it was 12.5 µM (active); in assay [6] it was 18.5 µM (active); in assay [7], 13.3 µM (active).

For `N#Cc1cc(Br)c(O)c(Br)c1`, the outcome in assay [1], in assay [2] and in assay [3] was inactive. The AC50 was 14.4 µM (active) in assay [4], 30.5 µM (active) in assay [5], 33.4 µM (active) in assay [6] and 20 µM (active) in assay [7].

For the compound `CC1=C(C(=O)Nc2ccccc2)SCCO1`, the result in assay [1], in assay [2], in assay [3], in assay [4], in assay [5] and in assay [6] was inactive. In assay [7], the outcome was inactive.

`CC(C)(C)c1ccc(CSc2cnn(C(C)(C)C)c(=O)c2Cl)cc1`: the half-maximal activity concentration (AC50) is 1.11 µM (active) in assay [1]; 0.148 µM (active) in assay [2]; 0.0975 µM (active) in assay [4]; 0.453 µM (active) in assay [5]; 6.61 µM (active) in assay [6]; 13.6 µM (active) in assay [7]. For the same compound, in assay [3], the result was inactive.

On to `COc1nc(C)nc(NC(=O)NS(=O)(=O)c2ccccc2CCC(F)(F)F)n1`, for which the outcome in assay [1], in assay [2], in assay [3], in assay [4], in assay [5] and in assay [6] was inactive. Moreover, in assay [7], the outcome was inactive.

`CCc1nn(C)c(C(=O)NCc2ccc(C(C)(C)C)cc2)c1Cl`: the AC50 in assay [1] was 20 µM (active); in assay [2], 3.97 µM (active); in assay [3], 34.7 µM (active); in assay [4] it was 34.8 µM (active); in assay [5], 5.02 µM (active); in assay [6], 20 µM (active). Further, the half-maximal activity concentration (AC50) in assay [7] is 29.4 µM (active).

Consider `CO/C=C(/C(=O)OC)c1ccccc1Oc1cc(Oc2ccccc2C#N)ncn1`, for which the AC50 was 26.6 µM (active) and 25.4 µM (active) in assay [1]; 17.4 µM (active) [middle of 4 runs] in assay [2]; 34.9 µM (active) and 34.2 µM (active) and 30 µM (active) in assay [3]; 6.9 µM (active) and 5.28 µM (active) and 13 µM (active) in assay [4]; 12.5 µM (active) [middle of 4 runs] in assay [5]; 13.9 µM (active) [middle of 4 runs] in assay [6]. Besides, the AC50 in assay [7] was 21.1 µM (active) and 15.4 µM (active). The outcome in assay [1], in assay [3], in assay [4], in assay [7] and in assay [8] was inactive.

Regarding `Cc1ccc(-c2c(Cl)nc(C#N)n2S(=O)(=O)N(C)C)cc1`, the AC50 in assay [1] is 24.7 µM (active); in assay [2] it was 13.5 µM (active); in assay [3], 28.8 µM (active); in assay [5], 13.4 µM (active); in assay [6] it was 30 µM (active); in assay [7], 25 µM (active). In addition, in assay [4], the outcome was inactive.

On to `N#Cc1nn(-c2c(Cl)cc(C(F)(F)F)cc2Cl)c(N)c1S(=O)C(F)(F)F` (stereo not drawn), for which the AC50 in assay [1] is 30 µM (active); in assay [2] it was 29.8 µM (active); in assay [3], 35 µM (active); in assay [4], 5.04 µM (active); in assay [5] it was 27.8 µM (active); in assay [6], 15.6 µM (active). The AC50 in assay [7] was 34 µM (active).

In the case of `COc1cnc(OC)n2nc(NS(=O)(=O)c3c(OCC(F)F)cccc3C(F)(F)F)nc12`, the outcome in assay [1], in assay [2], in assay [3], in assay [4], in assay [5] and in assay [6] was inactive. Besides, in assay [7], the outcome was inactive.

Regarding `Cc1c(F)c(F)c(COC(=O)C2C(/C=C(\Cl)C(F)(F)F)C2(C)C)c(F)c1F` (stereo not drawn), the outcome in assay [1], in assay [3], in assay [4] and in assay [5] was inactive. The AC50 in assay [2] is 12.5 µM (active); in assay [6], 26.6 µM (active); in assay [7], 25.9 µM (active).

`COc1nc(C)nc(NC(=O)NS(=O)(=O)c2ccccc2Cl)n1`: the outcome in assay [1], in assay [2], in assay [3], in assay [4], in assay [5] and in assay [6] was inactive. The result in assay [7] was inactive.
